The values below come from PubChem BioAssay AID1745847 (National Center for Advancing Translational Sciences (NCATS), 2022).

The structures appear in SMILES notation. The campaign covered roughly 2,100 compounds. About 670 (32%) were called active. Another 50% or so got no clear call; they are omitted. The list shows a part of the results. Unmarked numbers belong to inactive results. Calls follow the shape of the dose curve; as a rule, active = well fitted inhibition curve with a large enough effect; inconclusive = small, poorly fitted or top-dose-only effect; inactive = no such curve, though single readings can be large or run the other way.
% is scaled to controls: 0 for no effect and ±100 for the full control effect; potency is read from the fitted curve at half-maximal effect.

The experiment can be described thus: CMV-Luciferase Counterscreen for Inhibitors of ATXN expression. Also: nearly all actives have a fitted effect of over 55% in size. The following applies: HEK-293 CMV-luciferase reporter, luminescence, 24 h; series mostly up to 57.5 µM; activity change, negative = inhibition: at the top concentration.
Turning to `COc1ccc(Cl)cc1S(=O)(=O)N1CCN(C(=O)c2n[nH]c(=O)c3ccccc23)CC1`, the activity change, negative = inhibition was -26.4% [at 11.4 µM].

As to `Cc1ccc2c(Cl)cc(Cl)c(O)c2n1`, the Potency is 8.91 µM (active).

With `O=C(CSc1ccc2ccccc2c1)Nc1nc2ccccc2[nH]1`, the activity change, negative = inhibition is 78.8% [at 11.4 µM]. For `O=C(CSc1ccc2c(c1)OCCO2)Nc1ccc(Cl)cn1`, the “activity change, negative = inhibition” value is 294%.

Take `O=c1c2c(nc3c(-c4cccc(Br)c4)c[nH]n13)CCCC2`: the Potency was 3.55 µM (active). In the case of `NS(=O)(=O)c1ccc(N2N=C(c3ccccc3)CC2c2cccc(Br)c2)cc1` (stereo not given), the Potency was 17.8 µM (active). With `CCCCC(=O)N(C)c1c(CC)nc2c(OCc3ccc(Cl)cc3Cl)cccn12`, the Potency is 3.55 µM (active). For `COc1cccc(/C=N/NC(=O)CNC(=O)C2COc3ccccc3O2)c1O` (stereo not given), the Potency is 7.94 µM (active). On the same count and under the same terms, to `O=C(CCCN1C(=O)S/C(=C\c2ccccc2)C1=O)NNC(=O)c1ccccc1O` belongs 2.24 µM (active).

Regarding `O=S(=O)(c1ccc(Cl)cc1)N1CCN(Cc2ccc(O)c3ncccc23)CC1`, the Potency was 8.91 µM (active). On the same count and under the same terms, under `COc1ccc(-c2nc(NC(=O)C3CC(=O)N(c4ccc5c(c4)OCCO5)C3)sc2C)cc1` (stereo not given) stands 10 µM (active). For the molecule `COc1ccc(-c2cc(C3CCN(c4ccc(C(C)=O)cc4[N+](=O)[O-])CC3)[nH]n2)cc1`, the Potency was 11.2 µM (active). Turning to `CC1(C(=O)NCc2ccco2)CCN1C(=O)C1(c2ccccc2)CC1` (stereo not given), the activity change, negative = inhibition is -4.65% [at 11.4 µM]. On to `Cc1ccc2[nH]c(=O)c(CN(CCCN(C)C)C(=O)Nc3cccc(Cl)c3)cc2c1`, for which the “activity change, negative = inhibition” value is -29.3%. As for `COc1ccc(C(=O)C=CNNC(=O)c2ccc(Cl)cc2)cc1`, the Potency was 11.2 µM (active). Regarding `CC1CCCCN1C(=O)C1CCN(c2nc(-c3ccccc3)nc3c2CCC3)CC1` (stereo not given), the Potency was 22.4 µM (active). For `Oc1c(C(Nc2cccc(C(F)(F)F)c2)c2ccncc2)ccc2cccnc12` (stereo not given), the Potency is 3.98 µM (active).

For `COc1cnc(-c2ccccn2)nc1NC(C)C`, the Potency was 8.91 µM (active). As to `Nc1c2ccccc2nc2ccccc12`, the Potency is 4.47 µM (active). Turning to `O=C(C1CC(=O)N(c2ccc3c(c2)OCCO3)C1)N1CCN(c2ccccc2)CC1` (stereo not given), the activity change, negative = inhibition is -8.65% [at 11.4 µM]. Consider `COc1ccc(-c2cc(NC=O)c3ncc(-c4cccc(C(=O)NCCN(C)C)c4)n3c2)cc1`, for which the “activity change, negative = inhibition” value is -9.37%. For the molecule `N#CC1=C(N)N2C(=C(C#N)C1c1ccc(Br)cc1)Nc1ccccc12` (stereo not given), the Potency is 0.631 µM (active).

On to `Cc1ccc(-c2noc(CCCC(=O)NC3CCCC3)n2)cc1`, for which the Potency is 7.08 µM (active). With `Cc1nn(C)c(C)c1NC(=O)CSc1nc(Cc2ccccc2)nc2c1cnn2-c1ccccc1`, the activity change, negative = inhibition is -7.1% [at 11.4 µM]. For the molecule `COc1ccc(NC(C)C(=O)N/N=C/c2c(O)ccc3ccccc23)cc1` (stereo not given), the Potency is 6.31 µM (active).
